# Assay results reported in paper PMC8384837, “Expanding the binding specificity for RNA recognition by a PUF domain”.
# Legend:
# Assay in all cases: yeast three-hybrid, YBZ-1, SC-Leu-His + 0.5 mM 3-AT, 4 days
# Conditions in all cases: tags: N-Gal4 AD-HA kept; label: inside an RPR1-promoter hybrid RNA with tandem MS2 sites; ssRNA
# PUM1 PUF domain R8-KHA = PUM1 PUF domain R8-KHA (Homo sapiens, UniProt Q14671 828-1176, N1122K;Y1123H;Q1126A)
# Summary of the method: (§1)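 The interaction score is the logarithmic change in variant frequency from input to selection. It uses log2, with a pseudocount of 1 for absent variants, and frequencies came from PCR-amplified, Illumina-sequenced repeat regions. The libraries were Pumilio-1 PUF domains randomized at the three base-contacting residues per repeat, co-expressed with matching RNA elements in strain YBZ-1 (LexA–MS2 coat fusion, HIS3 reporter). Plating lasted four days on SC-Leu (input) or SC-Leu-His + 0.5 mM 3-AT (selection).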
# PUM1 PUF domain R8-HFA = PUM1 PUF domain R8-HFA (Homo sapiens, UniProt Q14671 828-1176, N1122H;Y1123F;Q1126A)
# Summary of the method: as §1
# PUM1 PUF domain R6-EWV = target: T1, PUM1 PUF domain R6-EWV (Homo sapiens, UniProt Q14671 828-1176, N1043E;Y1044W;Q1047V)
# T1 sequence: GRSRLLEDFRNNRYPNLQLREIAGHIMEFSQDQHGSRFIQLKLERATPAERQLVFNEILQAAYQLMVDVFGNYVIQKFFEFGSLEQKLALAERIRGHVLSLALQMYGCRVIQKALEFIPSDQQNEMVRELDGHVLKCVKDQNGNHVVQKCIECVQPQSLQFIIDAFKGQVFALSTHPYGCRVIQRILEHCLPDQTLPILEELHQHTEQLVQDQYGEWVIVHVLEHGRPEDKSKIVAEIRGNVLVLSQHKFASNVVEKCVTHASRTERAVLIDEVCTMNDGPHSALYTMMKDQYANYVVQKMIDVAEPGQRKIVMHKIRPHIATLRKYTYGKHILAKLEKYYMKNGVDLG
# Summary of the method: as §1
# PUM1 PUF domain R7-DFE = PUM1 PUF domain R7-DFE (Homo sapiens, UniProt Q14671 828-1176, S1079D;N1080F)
# Summary of the method: as §1
# PUM1 PUF domain R8-IRK = PUM1 PUF domain R8-IRK (Homo sapiens, UniProt Q14671 828-1176, N1122I;Y1123R;Q1126K)
# Summary of the method: as §1
# PUM1 PUF domain R3-RRK = PUM1 PUF domain R3-RRK (Homo sapiens, UniProt Q14671 828-1176, C935R;Q939K)
# Summary of the method: as §1
# PUM1 PUF domain R5-QSC = PUM1 PUF domain R5-QSC (Homo sapiens, UniProt Q14671 828-1176, C1007Q;R1008S;Q1011C)
# Summary of the method: as §1
# PUM1 PUF domain R5-SGC = PUM1 PUF domain R5-SGC (Homo sapiens, UniProt Q14671 828-1176, C1007S;R1008G;Q1011C)
# Summary of the method: as §1
# PUM1 PUF domain R5-RSK = PUM1 PUF domain R5-RSK (Homo sapiens, UniProt Q14671 828-1176, C1007R;R1008S;Q1011K)
# Summary of the method: as §1
sequence,measurement,setting,value
GGCUAGAACUAGUGGAUCCCCCGGCGCCCGGCGGCUCGAGCCCGGGUAAGUGUAAAUAGUCUGCAUGCCGCCGGGCGCCAUGCCUGCAGGUCGACUCUAGAAAACAUG,binding signal,PUM1 PUF domain R8-KHA,3.55 log2 enrichment (interaction score)
same,binding signal,PUM1 PUF domain R8-HFA,2.13 log2 enrichment (interaction score)
same,binding signal,PUM1 PUF domain R6-EWV,1.65 log2 enrichment (interaction score)
same,binding signal,PUM1 PUF domain R7-DFE,2.67 log2 enrichment (interaction score)
GGCUAGAACUAGUGGAUCCCCCGGCGCCCGGCGGCUCGAGCCCGGGUAAGCGUAAAUAGUCUGCAUGCCGCCGGGCGCCAUGCCUGCAGGUCGACUCUAGAAAACAUG,binding signal,PUM1 PUF domain R8-HFA,3.45 log2 enrichment (interaction score)
same,binding signal,PUM1 PUF domain R8-IRK,2.54 log2 enrichment (interaction score)
GGCUAGAACUAGUGGAUCCCCCGGCGCCCGGCGGCUCGAGCCCGGGUAAGUGAAAAUAGUCUGCAUGCCGCCGGGCGCCAUGCCUGCAGGUCGACUCUAGAAAACAUG,binding signal,PUM1 PUF domain R6-EWV,3.43 log2 enrichment (interaction score)
GGCUAGAACUAGUGGAUCCCCCGGCGCCCGGCGGCUCGAGCCCGGGUAAGUGUAAUUAGUCUGCAUGCCGCCGGGCGCCAUGCCUGCAGGUCGACUCUAGAAAACAUG,binding signal,PUM1 PUF domain R3-RRK,4.07 log2 enrichment (interaction score)
GGCUAGAACUAGUGGAUCCCCCGGCGCCCGGCGGCUCGAGCCCGGGUAAGUGUGAAUAGUCUGCAUGCCGCCGGGCGCCAUGCCUGCAGGUCGACUCUAGAAAACAUG,binding signal,PUM1 PUF domain R5-QSC,3.71 log2 enrichment (interaction score)
same,binding signal,PUM1 PUF domain R5-SGC,2.36 log2 enrichment (interaction score)
GGCUAGAACUAGUGGAUCCCCCGGCGCCCGGCGGCUCGAGCCCGGGUAAGUGUCAAUAGUCUGCAUGCCGCCGGGCGCCAUGCCUGCAGGUCGACUCUAGAAAACAUG,binding signal,PUM1 PUF domain R5-RSK,3.23 log2 enrichment (interaction score)
